The supplement of paper PMC10849652
About 8,800 targets were measured; listed, in parts, are those with a hit and a random draw of the rest. About 0.5% of all pairs of compound and target were hits.

Key:
Assay in all cases: log2 fold change, soluble protein after heating vs DMSO (PISA); higher = thermal stabilisation; K562 lysate, 10 uM; active = over 0.2 and 3.5 SD of the protein, either way, in both replicates (recomputed)
[1] = compound: C1=CC=C(C=C1)[C@H](COC2=CC3=C(C=C2)NC(=O)N3)NC(=O)C4=CC=CN(C4=O)CC5=CC(=C(C=C5)F)F
Summary of the method: (§1)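 Following dounce homogenisation of K562 pellets in PBS pH 7.4 with 1 mM MgCl2, crude extract at 1 mg/mL protein was incubated for 30 min with 10 μM compound. Aliquots were then heated for 3 min over 48°C-58°C and pooled, NP-40 was added to 0.5% at 4°C, and soluble protein was recovered as the supernatant at 21,000xg for 90 min. Channel-sum-equalised TMTpro 16plex LC-MS/MS quantified this protein. Each value, from duplicates, is a log-two fold change in thermal stability relative to solvent controls.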

[2] = compound: CC1=C(SC2=C1C(=N[C@H](C3=NN=C(N32)C)CC(=O)N)C4=CC=C(C=C4)Cl)C
Summary of the method: as §1

[3] = compound: CC1=C2C(=CC=C1)N=C(N(C2=O)C3=CC=CC=C3C)CN4C=NC5=C(N=CN=C54)N
Summary of the method: as §1

[4] = compound: Cc1sc2c(c1C)C(c1ccc(Cl)cc1)=N[C@@H](CC(=O)OC(C)(C)C)c1nnc(C)n1-2
Summary of the method: as §1

[5] = compound: c1ccc([C@@H]2C[C@H]2NC2CCNCC2)cc1
Summary of the method: as §1

Measured: log2 fold change

RAF1 isoform 2 (UniProt P04049)
Sequence of UniProt P04049 (P04049 whole entry, looked up): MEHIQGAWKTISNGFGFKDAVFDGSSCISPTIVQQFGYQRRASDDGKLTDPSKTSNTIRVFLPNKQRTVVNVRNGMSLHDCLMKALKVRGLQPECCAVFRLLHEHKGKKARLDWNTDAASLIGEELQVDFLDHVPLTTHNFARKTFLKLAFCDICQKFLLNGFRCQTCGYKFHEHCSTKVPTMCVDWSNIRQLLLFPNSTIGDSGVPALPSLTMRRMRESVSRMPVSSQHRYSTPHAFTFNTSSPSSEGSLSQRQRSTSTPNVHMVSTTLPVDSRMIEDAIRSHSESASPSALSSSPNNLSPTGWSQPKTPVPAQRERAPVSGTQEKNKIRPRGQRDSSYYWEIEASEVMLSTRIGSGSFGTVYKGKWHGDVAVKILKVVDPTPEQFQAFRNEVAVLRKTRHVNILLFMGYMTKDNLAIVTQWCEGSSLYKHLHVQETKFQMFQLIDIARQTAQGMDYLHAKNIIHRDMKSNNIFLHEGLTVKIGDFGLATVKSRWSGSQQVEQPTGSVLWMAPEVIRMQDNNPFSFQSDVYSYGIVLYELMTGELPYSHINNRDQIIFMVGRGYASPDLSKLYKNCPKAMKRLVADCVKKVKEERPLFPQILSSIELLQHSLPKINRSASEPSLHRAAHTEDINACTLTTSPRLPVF
inactive: [1] 0.024 | [2] 0.035 | [3] -0.104 | [4] -0.017 | [5] 0.013

RPTOR (UniProt Q8N122)
Sequence of UniProt Q8N122 (Q8N122 whole entry, looked up): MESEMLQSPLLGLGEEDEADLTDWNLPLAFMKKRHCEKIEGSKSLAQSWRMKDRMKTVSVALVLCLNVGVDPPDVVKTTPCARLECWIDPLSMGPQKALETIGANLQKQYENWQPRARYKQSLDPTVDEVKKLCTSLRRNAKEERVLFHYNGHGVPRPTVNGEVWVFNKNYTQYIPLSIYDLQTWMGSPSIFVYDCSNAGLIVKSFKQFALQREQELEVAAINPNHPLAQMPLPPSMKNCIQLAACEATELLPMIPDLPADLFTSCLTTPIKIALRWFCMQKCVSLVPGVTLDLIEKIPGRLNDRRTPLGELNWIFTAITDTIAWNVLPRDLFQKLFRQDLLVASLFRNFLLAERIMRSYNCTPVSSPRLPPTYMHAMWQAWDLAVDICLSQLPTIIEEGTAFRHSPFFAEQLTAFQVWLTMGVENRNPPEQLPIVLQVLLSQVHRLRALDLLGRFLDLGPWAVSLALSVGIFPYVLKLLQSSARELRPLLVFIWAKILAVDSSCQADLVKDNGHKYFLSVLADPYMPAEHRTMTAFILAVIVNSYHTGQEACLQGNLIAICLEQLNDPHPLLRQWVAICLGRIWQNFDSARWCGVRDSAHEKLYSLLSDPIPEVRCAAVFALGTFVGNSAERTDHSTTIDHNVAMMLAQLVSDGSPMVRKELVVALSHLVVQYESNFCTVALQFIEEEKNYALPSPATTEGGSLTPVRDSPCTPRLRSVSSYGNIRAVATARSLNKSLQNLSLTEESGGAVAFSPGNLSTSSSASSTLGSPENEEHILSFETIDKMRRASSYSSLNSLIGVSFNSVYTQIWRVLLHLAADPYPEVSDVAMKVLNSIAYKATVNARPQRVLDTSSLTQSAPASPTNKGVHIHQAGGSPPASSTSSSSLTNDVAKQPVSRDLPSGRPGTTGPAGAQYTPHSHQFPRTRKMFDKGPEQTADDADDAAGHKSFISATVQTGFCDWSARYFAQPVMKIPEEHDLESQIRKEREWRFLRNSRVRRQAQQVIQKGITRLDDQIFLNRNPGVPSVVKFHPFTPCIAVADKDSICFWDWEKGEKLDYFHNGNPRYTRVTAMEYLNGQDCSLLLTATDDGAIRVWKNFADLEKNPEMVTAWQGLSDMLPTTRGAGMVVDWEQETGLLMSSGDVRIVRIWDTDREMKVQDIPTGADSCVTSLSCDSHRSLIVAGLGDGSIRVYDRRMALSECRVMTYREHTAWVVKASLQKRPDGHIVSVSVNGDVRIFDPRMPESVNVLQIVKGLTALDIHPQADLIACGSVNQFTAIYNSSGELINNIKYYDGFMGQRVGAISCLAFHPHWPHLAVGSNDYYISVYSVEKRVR
inactive: [1] 0.015 | [2] -0.024 | [3] 0.035 | [4] -0.008 | [5] 0.04

RSU1 (UniProt Q15404)
inactive: [1] 0.056 | [2] 0.004 | [3] -0.004 | [4] -0.017 | [5] 0.157

RPL37A (UniProt P61513)
inactive: [1] -0.009 | [2] 0 | [3] -0.031 | [4] 0.191 | [5] 0.166

SCML2 (UniProt Q9UQR0)
inactive: [1] -0.036 | [2] 0.062 | [3] -0.055 | [4] -0.032 | [5] 0.02

SCCPDH (UniProt Q8NBX0)
inactive: [1] 0.165 | [2] -0.144 | [3] 0.038 | [4] -0.004 | [5] -0.164

RAE1 (UniProt P78406)
Sequence of UniProt P78406 (P78406 whole entry, looked up): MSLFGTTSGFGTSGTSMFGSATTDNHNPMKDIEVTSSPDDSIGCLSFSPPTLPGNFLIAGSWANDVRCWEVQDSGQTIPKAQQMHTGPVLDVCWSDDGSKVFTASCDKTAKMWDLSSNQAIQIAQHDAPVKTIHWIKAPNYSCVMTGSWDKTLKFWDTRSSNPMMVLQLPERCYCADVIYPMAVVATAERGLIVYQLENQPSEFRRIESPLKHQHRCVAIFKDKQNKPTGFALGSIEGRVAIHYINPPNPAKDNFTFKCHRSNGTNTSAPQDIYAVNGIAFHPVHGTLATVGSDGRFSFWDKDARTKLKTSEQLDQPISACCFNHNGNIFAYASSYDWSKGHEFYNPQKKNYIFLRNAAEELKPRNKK
inactive: [1] -0.022 | [2] -0.081 | [3] -0.005 | [4] 0.07 | [5] -0.022

RAB21 (UniProt Q9UL25)
Sequence of UniProt Q9UL25 (Q9UL25 whole entry, looked up): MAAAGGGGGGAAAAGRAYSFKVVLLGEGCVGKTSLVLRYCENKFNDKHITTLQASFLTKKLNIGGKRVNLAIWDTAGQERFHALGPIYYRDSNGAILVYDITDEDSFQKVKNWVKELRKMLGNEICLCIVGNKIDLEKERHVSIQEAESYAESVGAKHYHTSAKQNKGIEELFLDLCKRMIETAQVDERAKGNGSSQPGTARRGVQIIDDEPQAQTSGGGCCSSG
inactive: [1] -0.086 | [2] 0.036 | [3] 0.019 | [4] 0.055 | [5] 0.127

RRM1 (UniProt P23921)
inactive: [1] 0.014 | [2] 0.028 | [3] 0.042 | [4] 0.028 | [5] 0.004

SAR1A (UniProt Q9NR31)
inactive: [1] 0.066 | [2] 0.038 | [3] 0.005 | [4] -0.116 | [5] -0.009

RFC5 (UniProt P40937)
inactive: [1] -0.024 | [2] 0.018 | [3] 0.041 | [4] 0.034 | [5] 0.027

RNF213, A0A0A0MTC1
inactive: [1] -0.02 | [2] -0.007 | [3] 0.069 | [4] 0.004 | [5] 0.045

RPS6KB1 (UniProt P23443)
inactive: [1] 0.029 | [2] -0.051 | [3] 0.027 | [4] 0.023 | [5] -0.018

SDHA (UniProt P31040)
inactive: [1] 0.114 | [2] -0.012 | [3] -0.012 | [4] 0.005 | [5] -0.007

REEP6 (UniProt Q96HR9)
inactive: [1] 0.038 | [2] -0.081 | [3] 0.005 | [4] -0.107 | [5] -0.181

QRSL1 (UniProt Q9H0R6)
Sequence of UniProt Q9H0R6 (Q9H0R6 whole entry, looked up): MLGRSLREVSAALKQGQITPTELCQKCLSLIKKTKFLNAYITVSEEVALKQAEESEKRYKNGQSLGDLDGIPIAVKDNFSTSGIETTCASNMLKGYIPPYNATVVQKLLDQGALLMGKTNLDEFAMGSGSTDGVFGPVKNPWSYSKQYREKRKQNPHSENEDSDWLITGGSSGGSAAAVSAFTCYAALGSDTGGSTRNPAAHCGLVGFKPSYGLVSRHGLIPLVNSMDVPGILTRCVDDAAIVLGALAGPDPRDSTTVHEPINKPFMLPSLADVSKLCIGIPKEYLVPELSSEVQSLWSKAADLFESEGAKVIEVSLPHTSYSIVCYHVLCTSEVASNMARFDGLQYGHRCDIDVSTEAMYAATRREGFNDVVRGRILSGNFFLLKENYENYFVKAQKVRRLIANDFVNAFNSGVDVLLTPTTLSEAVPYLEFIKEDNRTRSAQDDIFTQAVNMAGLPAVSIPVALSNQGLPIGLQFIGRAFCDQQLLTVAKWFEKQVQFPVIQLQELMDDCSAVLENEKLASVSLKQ
inactive: [1] -0.005 | [2] -0.056 | [3] -0.101 | [4] 0.041 | [5] 0.094

SERPINI1 (UniProt Q99574)
Sequence of UniProt Q99574 (Q99574 whole entry, looked up): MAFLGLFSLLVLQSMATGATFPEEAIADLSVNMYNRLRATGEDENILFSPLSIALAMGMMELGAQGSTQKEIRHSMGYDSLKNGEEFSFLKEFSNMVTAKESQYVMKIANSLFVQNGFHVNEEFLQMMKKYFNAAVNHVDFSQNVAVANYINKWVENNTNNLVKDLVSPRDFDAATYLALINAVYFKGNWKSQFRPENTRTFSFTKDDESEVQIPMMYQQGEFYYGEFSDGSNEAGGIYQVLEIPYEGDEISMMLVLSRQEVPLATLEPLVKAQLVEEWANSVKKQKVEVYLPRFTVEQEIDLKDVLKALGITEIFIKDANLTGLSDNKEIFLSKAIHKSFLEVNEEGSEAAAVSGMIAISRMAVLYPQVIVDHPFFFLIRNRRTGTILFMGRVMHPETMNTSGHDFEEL
inactive: [1] 0.067 | [2] -0.033 | [3] 0.031 | [4] -0.011 | [5] -0.021

RPLP0P6 (UniProt Q8NHW5)
inactive: [1] 0.052 | [2] -0.038 | [3] -0.002 | [4] -0.026 | [5] -0.027

RAD51C (UniProt O43502)
inactive: [1] -0.028 | [2] 0.026 | [3] 0.078 | [4] -0.029 | [5] -0.004

RPS4X (UniProt P62701)
inactive: [1] 0.02 | [2] 0.029 | [3] -0.009 | [4] 0.044 | [5] 0.066

RAD17 (UniProt O75943)
inactive: [1] -0.031 | [2] -0.077 | [3] 0.047 | [4] -0.066 | [5] 0.002

RAC2 (UniProt P15153)
inactive: [1] -0.116 | [2] 0.043 | [3] -0.032 | [4] 0.067 | [5] 0.028

RBM22 (UniProt Q9NW64)
inactive: [1] -0.073 | [2] 0.012 | [3] 0.036 | [4] 0.072 | [5] 0

RPAP1 (UniProt Q9BWH6)
Sequence of UniProt Q9BWH6 (Q9BWH6 whole entry, looked up): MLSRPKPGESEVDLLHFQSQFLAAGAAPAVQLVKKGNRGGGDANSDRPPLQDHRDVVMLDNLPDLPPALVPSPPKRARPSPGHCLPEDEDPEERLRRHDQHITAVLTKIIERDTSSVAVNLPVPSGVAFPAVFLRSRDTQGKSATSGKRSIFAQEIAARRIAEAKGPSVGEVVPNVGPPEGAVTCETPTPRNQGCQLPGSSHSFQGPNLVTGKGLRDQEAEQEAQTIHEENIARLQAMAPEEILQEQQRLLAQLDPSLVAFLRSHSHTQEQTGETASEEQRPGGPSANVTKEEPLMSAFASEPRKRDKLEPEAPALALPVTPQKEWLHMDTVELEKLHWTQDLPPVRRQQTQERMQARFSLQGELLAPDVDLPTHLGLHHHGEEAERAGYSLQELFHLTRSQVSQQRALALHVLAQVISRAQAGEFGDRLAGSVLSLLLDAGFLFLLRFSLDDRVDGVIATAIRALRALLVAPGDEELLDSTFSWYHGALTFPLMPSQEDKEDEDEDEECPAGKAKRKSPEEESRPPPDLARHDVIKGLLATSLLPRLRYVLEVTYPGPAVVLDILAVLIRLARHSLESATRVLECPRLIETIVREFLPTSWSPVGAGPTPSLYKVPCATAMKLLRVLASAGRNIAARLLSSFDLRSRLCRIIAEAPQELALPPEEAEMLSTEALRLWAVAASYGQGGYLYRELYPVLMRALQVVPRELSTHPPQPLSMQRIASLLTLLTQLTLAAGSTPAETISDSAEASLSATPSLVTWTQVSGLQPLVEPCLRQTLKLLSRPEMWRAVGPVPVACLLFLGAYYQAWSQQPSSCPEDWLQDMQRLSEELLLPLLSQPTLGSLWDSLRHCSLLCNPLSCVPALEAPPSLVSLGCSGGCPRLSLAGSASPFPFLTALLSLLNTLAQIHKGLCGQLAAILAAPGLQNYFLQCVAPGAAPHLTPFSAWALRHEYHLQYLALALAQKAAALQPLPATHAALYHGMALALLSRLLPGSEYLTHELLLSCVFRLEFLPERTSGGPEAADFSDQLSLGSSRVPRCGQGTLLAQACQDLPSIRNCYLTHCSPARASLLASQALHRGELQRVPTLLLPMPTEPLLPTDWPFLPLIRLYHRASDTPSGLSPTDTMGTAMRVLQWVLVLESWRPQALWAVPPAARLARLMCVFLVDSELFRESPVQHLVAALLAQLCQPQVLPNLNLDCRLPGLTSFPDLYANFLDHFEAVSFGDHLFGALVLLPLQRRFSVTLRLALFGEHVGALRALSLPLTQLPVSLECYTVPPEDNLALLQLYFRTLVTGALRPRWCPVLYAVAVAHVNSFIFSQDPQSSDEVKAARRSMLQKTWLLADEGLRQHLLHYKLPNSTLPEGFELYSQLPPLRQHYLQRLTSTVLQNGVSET
inactive: [1] -0.006 | [2] 0.018 | [3] 0.015 | [4] -0.038 | [5] 0.028

RPL36AL (UniProt Q969Q0)
inactive: [1] 0.074 | [2] -0.049 | [3] -0.03 | [4] 0.274 | [5] 0.015
